Our source for the inhibition values is ChEMBL document CHEMBL1961873, “Compounds: GSK PKIS; Assays: Nanosyn kinase panel” (2012).

As a reminder, the inhibition is the drop in the measured response relative to a control, in per cent.

Assay [1] concerns the target RAC-alpha serine/threonine-protein kinase (Homo sapiens) (UniProt P31749). The conditions noted are these: at 0.1 µM.
The target is the same in assay [2]. The conditions noted are these: at 1 µM.
Assay [3] addresses RAC-beta serine/threonine-protein kinase (Homo sapiens) (UniProt P31751). The conditions noted are these: at 0.1 µM.
Assay [4] has the same target. The settings on record: at 1 µM.
For assay [5], the target named is RAC-gamma serine/threonine-protein kinase (Homo sapiens) (UniProt Q9Y243). The conditions noted are these: at 0.1 µM.
The target is the same in assay [6]. The settings on record: at 1 µM.
For assay [7], the target named is G protein-coupled receptor kinase 6 (Homo sapiens) (UniProt P43250). The conditions noted are these: at 0.1 µM.
Assay [8] has the same target. The settings on record: at 1 µM.
The target of assay [9] is T1, Rhodopsin kinase GRK7 (Homo sapiens) (UniProt Q8WTQ7).
T1 sequence (whole entry): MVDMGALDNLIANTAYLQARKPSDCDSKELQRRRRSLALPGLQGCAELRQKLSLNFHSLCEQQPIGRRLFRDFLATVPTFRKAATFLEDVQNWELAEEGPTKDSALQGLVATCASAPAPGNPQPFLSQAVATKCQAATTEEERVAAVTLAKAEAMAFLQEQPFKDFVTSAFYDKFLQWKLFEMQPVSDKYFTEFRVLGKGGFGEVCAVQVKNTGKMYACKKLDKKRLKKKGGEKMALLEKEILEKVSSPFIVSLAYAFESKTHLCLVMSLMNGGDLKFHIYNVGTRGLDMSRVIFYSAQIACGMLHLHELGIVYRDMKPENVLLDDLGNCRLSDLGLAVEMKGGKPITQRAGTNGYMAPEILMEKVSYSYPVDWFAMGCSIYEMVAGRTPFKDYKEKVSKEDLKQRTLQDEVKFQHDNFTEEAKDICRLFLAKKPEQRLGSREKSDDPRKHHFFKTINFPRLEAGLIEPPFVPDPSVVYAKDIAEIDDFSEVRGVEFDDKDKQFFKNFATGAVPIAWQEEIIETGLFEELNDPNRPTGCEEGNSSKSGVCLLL
The conditions noted are these: at 0.1 µM.

In assay [10] the target is T1, Rhodopsin kinase GRK7 (Homo sapiens). The settings on record: at 1 µM.
The target of assay [11] is Serine/threonine-protein kinase MRCK alpha (Homo sapiens) (UniProt Q5VT25). The settings on record: at 0.1 µM.
The target is the same in assay [12]. The conditions noted are these: at 1 µM.
The target of assay [13] is Serine/threonine-protein kinase MRCK beta (Homo sapiens) (UniProt Q9Y5S2). The settings on record: at 0.1 µM.
For assay [14] the target is unchanged. The settings on record: at 1 µM.
The target in assay [15] is Ribosomal protein S6 kinase alpha-5 (Homo sapiens) (UniProt O75582). The settings on record: at 0.1 µM.
Assay [16] has the same target. The conditions noted are these: at 1 µM.
Assay [17] deals with Ribosomal protein S6 kinase alpha-4 (Homo sapiens) (UniProt O75676). The conditions noted are these: at 0.1 µM.
The target is the same in assay [18]. The settings on record: at 1 µM.
Assay [19] has as its target Ribosomal protein S6 kinase beta-1 (Homo sapiens) (UniProt P23443). The conditions noted are these: at 0.1 µM.
Assay [20] shares this target. The settings on record: at 1 µM.

G protein-coupled receptor kinase 6 (Homo sapiens), sequence (P43250 whole entry, looked up): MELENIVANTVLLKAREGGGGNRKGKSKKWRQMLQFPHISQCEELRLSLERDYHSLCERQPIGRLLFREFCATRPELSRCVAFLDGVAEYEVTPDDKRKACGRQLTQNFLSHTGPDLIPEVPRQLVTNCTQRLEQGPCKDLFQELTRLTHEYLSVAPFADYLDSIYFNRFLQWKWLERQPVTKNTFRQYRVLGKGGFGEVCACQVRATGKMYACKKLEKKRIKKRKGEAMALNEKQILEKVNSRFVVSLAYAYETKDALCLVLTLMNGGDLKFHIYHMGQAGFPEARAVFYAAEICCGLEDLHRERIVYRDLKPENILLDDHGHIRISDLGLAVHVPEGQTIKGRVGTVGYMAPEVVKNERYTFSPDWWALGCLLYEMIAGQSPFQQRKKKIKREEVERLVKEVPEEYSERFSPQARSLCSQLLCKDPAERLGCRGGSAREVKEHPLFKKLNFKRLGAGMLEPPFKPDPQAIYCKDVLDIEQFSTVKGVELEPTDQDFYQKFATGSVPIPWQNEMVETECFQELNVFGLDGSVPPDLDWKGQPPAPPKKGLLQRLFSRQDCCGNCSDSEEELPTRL
Serine/threonine-protein kinase MRCK beta (Homo sapiens), sequence (Q9Y5S2 whole entry): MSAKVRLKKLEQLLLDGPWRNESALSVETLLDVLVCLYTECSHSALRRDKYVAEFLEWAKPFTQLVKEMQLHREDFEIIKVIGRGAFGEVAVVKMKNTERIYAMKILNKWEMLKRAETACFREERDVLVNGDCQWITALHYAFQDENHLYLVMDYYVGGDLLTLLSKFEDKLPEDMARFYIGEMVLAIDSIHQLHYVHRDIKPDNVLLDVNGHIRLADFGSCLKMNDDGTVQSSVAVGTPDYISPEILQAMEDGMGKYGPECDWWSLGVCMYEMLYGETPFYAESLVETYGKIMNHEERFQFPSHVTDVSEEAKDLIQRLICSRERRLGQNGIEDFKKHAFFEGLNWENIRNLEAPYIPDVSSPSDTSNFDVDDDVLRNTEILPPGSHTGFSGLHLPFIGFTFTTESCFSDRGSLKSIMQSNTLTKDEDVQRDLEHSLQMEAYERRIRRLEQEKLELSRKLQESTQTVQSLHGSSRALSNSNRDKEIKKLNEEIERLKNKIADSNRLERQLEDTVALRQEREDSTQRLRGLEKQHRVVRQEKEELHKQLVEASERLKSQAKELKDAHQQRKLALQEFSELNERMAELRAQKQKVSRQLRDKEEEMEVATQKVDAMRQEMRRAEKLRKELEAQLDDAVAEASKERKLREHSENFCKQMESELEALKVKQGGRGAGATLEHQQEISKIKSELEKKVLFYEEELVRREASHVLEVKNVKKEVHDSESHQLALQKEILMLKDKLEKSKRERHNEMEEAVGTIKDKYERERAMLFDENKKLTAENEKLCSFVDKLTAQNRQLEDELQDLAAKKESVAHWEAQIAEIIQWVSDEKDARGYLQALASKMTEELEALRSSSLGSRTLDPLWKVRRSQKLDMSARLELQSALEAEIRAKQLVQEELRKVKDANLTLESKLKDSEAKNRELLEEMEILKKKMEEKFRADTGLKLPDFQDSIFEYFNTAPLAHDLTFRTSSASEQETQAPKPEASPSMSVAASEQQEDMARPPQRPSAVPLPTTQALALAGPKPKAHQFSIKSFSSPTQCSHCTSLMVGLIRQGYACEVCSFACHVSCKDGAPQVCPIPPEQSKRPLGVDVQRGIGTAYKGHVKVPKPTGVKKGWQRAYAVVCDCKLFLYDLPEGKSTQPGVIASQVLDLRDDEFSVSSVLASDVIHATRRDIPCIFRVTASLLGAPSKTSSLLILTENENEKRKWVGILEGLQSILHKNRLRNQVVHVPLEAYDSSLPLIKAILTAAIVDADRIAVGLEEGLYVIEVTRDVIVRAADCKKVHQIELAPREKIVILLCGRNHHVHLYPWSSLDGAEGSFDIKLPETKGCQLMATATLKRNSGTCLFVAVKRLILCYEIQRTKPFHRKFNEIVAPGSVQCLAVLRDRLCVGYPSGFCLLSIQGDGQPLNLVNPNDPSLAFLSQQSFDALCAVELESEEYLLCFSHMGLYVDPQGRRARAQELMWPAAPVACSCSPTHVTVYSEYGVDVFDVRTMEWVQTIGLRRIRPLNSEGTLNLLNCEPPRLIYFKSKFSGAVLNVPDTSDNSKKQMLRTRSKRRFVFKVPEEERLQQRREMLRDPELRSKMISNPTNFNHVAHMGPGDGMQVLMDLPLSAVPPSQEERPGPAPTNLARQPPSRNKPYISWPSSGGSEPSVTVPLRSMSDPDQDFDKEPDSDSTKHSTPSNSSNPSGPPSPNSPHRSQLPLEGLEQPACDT
Serine/threonine-protein kinase MRCK alpha (Homo sapiens), sequence (Q5VT25 whole entry): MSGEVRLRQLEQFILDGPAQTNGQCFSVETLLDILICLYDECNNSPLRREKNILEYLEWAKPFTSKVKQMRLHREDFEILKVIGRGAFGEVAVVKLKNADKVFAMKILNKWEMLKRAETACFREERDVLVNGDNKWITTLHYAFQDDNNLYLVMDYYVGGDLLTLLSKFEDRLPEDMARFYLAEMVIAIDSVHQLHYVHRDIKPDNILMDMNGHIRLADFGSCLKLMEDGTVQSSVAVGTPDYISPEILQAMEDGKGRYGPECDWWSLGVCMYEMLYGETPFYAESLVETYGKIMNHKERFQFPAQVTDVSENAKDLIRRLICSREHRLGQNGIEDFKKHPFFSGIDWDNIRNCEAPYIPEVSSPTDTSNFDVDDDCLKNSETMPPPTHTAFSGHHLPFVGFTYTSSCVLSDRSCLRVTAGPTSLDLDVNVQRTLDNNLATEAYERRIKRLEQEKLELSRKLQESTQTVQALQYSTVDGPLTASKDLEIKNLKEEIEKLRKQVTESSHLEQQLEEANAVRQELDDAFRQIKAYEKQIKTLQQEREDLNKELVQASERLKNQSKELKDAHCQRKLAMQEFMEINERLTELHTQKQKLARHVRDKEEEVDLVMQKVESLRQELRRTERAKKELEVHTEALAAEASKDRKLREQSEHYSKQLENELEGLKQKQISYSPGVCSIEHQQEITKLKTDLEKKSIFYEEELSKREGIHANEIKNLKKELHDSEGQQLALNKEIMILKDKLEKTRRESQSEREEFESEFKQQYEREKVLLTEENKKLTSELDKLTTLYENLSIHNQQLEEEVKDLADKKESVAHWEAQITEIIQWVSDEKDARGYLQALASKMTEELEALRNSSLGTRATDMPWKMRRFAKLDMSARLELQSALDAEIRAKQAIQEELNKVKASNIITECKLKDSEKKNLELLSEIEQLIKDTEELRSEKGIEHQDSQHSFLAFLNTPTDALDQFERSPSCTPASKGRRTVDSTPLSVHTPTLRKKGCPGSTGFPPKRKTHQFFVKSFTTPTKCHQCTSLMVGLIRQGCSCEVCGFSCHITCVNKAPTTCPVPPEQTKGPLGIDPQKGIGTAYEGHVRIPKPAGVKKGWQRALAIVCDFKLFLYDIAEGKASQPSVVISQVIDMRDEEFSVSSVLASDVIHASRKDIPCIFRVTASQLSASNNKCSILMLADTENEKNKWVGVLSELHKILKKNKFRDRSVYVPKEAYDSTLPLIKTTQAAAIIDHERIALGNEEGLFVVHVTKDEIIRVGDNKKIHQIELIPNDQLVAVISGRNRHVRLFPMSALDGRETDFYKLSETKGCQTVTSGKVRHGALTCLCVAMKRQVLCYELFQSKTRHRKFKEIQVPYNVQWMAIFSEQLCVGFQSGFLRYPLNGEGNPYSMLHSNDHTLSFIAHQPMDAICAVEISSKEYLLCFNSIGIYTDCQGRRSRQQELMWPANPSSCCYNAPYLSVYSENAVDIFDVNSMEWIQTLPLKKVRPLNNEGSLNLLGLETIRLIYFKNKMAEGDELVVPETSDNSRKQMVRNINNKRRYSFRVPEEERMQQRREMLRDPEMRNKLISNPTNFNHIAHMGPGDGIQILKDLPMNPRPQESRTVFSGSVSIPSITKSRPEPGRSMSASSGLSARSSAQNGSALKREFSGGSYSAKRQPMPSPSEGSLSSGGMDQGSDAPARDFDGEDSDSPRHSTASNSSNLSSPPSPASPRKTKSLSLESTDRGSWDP
RAC-alpha serine/threonine-protein kinase (Homo sapiens), sequence (P31749 whole entry): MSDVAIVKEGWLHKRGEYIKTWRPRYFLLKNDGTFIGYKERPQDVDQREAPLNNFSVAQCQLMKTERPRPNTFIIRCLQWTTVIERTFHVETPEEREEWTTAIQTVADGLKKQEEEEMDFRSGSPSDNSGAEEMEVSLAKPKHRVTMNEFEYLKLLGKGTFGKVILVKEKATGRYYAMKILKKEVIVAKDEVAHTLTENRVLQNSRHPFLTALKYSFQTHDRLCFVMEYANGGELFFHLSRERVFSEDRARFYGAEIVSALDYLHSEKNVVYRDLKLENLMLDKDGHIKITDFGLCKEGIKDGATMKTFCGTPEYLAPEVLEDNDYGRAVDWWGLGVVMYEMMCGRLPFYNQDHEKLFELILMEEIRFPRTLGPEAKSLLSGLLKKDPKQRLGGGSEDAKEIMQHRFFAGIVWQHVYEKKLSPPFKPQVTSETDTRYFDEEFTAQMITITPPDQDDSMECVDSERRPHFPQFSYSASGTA
Ribosomal protein S6 kinase beta-1 (Homo sapiens), sequence (P23443 whole entry, looked up): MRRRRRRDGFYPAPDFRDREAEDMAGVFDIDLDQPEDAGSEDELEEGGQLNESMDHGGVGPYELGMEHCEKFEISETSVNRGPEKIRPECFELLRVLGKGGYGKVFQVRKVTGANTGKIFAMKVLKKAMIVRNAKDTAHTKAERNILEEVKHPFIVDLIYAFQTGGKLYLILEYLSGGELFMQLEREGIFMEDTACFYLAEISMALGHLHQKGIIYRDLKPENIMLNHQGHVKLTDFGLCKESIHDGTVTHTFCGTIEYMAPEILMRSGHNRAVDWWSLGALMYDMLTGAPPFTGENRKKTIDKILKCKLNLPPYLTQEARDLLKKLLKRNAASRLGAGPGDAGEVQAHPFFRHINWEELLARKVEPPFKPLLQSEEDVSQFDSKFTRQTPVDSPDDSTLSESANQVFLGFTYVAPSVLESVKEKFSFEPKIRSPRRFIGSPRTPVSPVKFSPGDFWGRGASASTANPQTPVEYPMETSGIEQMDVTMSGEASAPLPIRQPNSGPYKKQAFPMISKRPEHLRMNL

Consider `CCS(=O)(=O)c1ccc(OC)c(Nc2ncc(-c3cccc(-c4ccccc4F)c3)o2)c1`, for which the inhibition was -0.24% in assay [1]; -0.11% in assay [2]; 0.25% in assay [3]; 0.43% in assay [4]; 1.02% in [5]; -0.29% in assay [6]. Further, the inhibition in assay [7] is 1.94%; in [8], -0.56%; in assay [9], 0.7%; in assay [10], -0.85%; in [11] it was -0.09%; in assay [12], -0.52%. For the same molecule, the inhibition came out at 0.66% in assay [13]; 1.36% in assay [14]; 0.09% in [15]; 1.42% in assay [16]; 0.74% in assay [17]; 1.94% in assay [18]. The inhibition in assay [19] worked out at 0.15%; in assay [20] it was 1.18%.

On to `COc1cccc(-n2cnc3c(N/N=C/c4ccncc4)ncnc32)c1`, for which the inhibition in assay [1] was -4.15%; in assay [2], -3.41%; in assay [3], -3.57%; in assay [4], -4.73%; in assay [5] it was -4.17%; in assay [6], -3.32%. Besides, the inhibition is 2.45% in assay [7]; 8.28% in assay [8]; 1.71% in assay [9]; 5.64% in assay [10]; 1.59% in [11]; 3.69% in assay [12]. Moreover, the inhibition in assay [13] is 0.38%; in [14] it was 0.7%; in [15], -0.31%; in assay [16], 1.02%; in assay [17] it was 2.44%; in assay [18], 3.95%. Besides, the inhibition in assay [19] was -0.32%; in assay [20], 1.15%.

Take `Cc1ccc(C(=O)NC2CCC2)cc1-c1ccc(C(=O)NCC2CC2)cc1`: the inhibition in assay [1] is 0.45%; in [2], -0.14%; in assay [3] it was 1.03%; in [4] it was 1.6%; in [5] it was 2.92%; in [6], 2.79%. The inhibition turned out to be 1.01% in assay [7]; 1.27% in assay [8]; 2.9% in [9]; 3.16% in assay [10]; 0.19% in [11]; 0.56% in assay [12]. The inhibition in assay [13] stood at 0.73%; in assay [14], 0.97%; in assay [15], 2.7%; in assay [16], 2.99%; in assay [17] it was 1.75%; in [18], 3.11%. Further, the values for the inhibition in [19] and in [20] were 1.12% and 0.01%, respectively.

In the case of `O=C1Nc2ccccc2/C1=C/Nc1ccc(-n2cncn2)cc1`, the inhibition was 0.19% in [1]; -0.09% in assay [2]; 1.56% in assay [3]; 0.9% in [4]; 0.39% in assay [5]; 2.21% in [6]. Besides, the inhibition in assay [7] was found to be 7.2%; in [8] it was 14.8%; in [9], 5.5%; in assay [10] it was 14.9%; in assay [11] it was 0.72%; in [12] it was 3.59%. For the same molecule, the inhibition in assay [13] came to 0.37%; in assay [14], 1.08%; in [15], 5.48%; in [16], 8.54%; in [17] it was 3.95%; in [18], 13.4%. Besides, the inhibition in assay [19] amounted to 2.05%; in assay [20], 9.06%.

Take `COc1cc(Nc2ncc3c(C)nc(-c4cccc(Oc5ccccc5)c4)n3n2)cc(OC)c1OC`: the inhibition in assay [1] was 0.97%; in assay [2], 1.22%; in assay [3] it was 0.47%; in assay [4], 1.85%; in [5] it was 1.02%; in assay [6] it was 1.43%. Also, the inhibition is 1.19% in [7]; -5.44% in assay [8]; -0.36% in [9]; -5.43% in [10]; 0.02% in [11]; -0.11% in [12]. Also, the inhibition in [13] is 0.97%; in [14], 1.86%; in assay [15], 8.17%; in assay [16], 7.74%; in [17], 0.96%; in assay [18], 2.98%. Also, the inhibition in assay [19] was found to be 1.98%; in [20], 3.01%.

`COc1cc(Nc2ncc(-c3ccccc3)o2)cc(OC)c1OC`: the inhibition was -1.72% in [1]; -1.61% in [2]; -2.18% in [3]; -1.88% in assay [4]; -1.76% in [5]; 1.14% in [6]. In addition, the inhibition in assay [7] was -1.02%; in [8] it was -0.02%; in [9] it was 3.87%; in [10], -9.33%; in [11], 2.53%; in [12], 3.73%. Also, the inhibition is 0.08% in [13]; 0.86% in assay [14]; 0.23% in assay [15]; 0.82% in assay [16]; -1.71% in assay [17]; 0.02% in [18]. In addition, the inhibition in assay [19] was -0.45%; in assay [20] it was 3.55%.

Turning to `O=C(Nc1ccc(Oc2ccc3[nH]c(NC(=O)c4ccccc4)nc3c2)cc1)Nc1cc(C(F)(F)F)ccc1F`, the inhibition in assay [1] is -0.2%; in assay [2], 1.04%; in assay [3], 1.71%; in assay [4], 1.18%; in assay [5] it was 1.05%; in assay [6], 1.51%. Besides, the inhibition in [7] is 2.58%; in assay [8], 4.7%; in [9], 0.51%; in assay [10] it was -2.78%; in [11], -0.69%; in assay [12], 1%. Also, the inhibition is -0.31% in assay [13]; -0.22% in assay [14]; 4.16% in assay [15]; 5.67% in assay [16]; 2.16% in assay [17]; 3.01% in assay [18]. The values for the inhibition in assay [19] and in assay [20] were 5.73% and 36.4%, respectively.
